# Experimental data reported in ChEMBL document CHEMBL2218924, “A broad activity screen in support of a chemogenomic map for kinase signalling research and drug discovery” (Biochem J, 2013).
# Assays:
# [1] = biological target: T1, Tyrosine-protein kinase Tec (Homo sapiens) (UniProt P42680); details: at 10 µM
# T1 sequence (whole entry): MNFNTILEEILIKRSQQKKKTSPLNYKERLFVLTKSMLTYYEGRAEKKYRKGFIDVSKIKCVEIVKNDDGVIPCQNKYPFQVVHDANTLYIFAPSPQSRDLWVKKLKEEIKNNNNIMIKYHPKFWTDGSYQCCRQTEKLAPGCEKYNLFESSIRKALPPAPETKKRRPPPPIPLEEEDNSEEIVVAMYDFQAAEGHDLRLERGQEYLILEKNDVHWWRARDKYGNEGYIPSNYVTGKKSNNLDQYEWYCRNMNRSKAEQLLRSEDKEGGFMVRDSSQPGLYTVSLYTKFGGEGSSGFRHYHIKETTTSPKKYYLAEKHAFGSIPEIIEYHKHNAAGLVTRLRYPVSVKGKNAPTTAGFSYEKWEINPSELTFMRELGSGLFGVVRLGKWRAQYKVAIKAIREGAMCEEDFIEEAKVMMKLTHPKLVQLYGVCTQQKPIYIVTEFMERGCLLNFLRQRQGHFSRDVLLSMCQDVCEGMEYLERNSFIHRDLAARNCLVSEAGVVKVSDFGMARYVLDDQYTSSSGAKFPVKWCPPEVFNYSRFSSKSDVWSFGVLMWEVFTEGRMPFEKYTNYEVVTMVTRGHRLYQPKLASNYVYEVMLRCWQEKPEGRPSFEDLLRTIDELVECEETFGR
# [2] = biological target: High affinity nerve growth factor receptor (Homo sapiens) (UniProt P04629); details: at 1 µM
# Chain of High affinity nerve growth factor receptor (Homo sapiens) (P04629 33-796 limits assumed): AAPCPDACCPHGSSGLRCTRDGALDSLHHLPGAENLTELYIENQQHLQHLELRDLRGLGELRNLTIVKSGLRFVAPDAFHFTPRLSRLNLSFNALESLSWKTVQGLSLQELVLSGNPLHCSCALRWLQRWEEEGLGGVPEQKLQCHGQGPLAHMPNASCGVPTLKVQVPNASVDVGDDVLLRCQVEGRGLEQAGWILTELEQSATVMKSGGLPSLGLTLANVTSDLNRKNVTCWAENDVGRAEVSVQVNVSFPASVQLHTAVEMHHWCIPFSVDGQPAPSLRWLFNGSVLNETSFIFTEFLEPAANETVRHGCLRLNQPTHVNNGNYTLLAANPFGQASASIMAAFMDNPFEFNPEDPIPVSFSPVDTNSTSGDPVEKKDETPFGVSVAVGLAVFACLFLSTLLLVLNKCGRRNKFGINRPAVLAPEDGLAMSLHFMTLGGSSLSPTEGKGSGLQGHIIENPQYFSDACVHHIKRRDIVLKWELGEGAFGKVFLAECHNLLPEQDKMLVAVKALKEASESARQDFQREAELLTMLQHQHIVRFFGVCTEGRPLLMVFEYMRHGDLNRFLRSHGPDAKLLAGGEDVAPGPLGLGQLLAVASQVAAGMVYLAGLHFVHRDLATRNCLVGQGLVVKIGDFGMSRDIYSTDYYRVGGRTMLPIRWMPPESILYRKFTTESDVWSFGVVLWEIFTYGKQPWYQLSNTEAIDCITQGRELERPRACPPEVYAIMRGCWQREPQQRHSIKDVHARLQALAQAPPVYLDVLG
# [3] = biological target: High affinity nerve growth factor receptor (Homo sapiens) (UniProt P04629); details: at 10 µM
# [4] = biological target: BDNF/NT-3 growth factors receptor (Homo sapiens) (UniProt Q16620); details: at 1 µM
# Chain of BDNF/NT-3 growth factors receptor (Homo sapiens) (Q16620 32-822 limits assumed): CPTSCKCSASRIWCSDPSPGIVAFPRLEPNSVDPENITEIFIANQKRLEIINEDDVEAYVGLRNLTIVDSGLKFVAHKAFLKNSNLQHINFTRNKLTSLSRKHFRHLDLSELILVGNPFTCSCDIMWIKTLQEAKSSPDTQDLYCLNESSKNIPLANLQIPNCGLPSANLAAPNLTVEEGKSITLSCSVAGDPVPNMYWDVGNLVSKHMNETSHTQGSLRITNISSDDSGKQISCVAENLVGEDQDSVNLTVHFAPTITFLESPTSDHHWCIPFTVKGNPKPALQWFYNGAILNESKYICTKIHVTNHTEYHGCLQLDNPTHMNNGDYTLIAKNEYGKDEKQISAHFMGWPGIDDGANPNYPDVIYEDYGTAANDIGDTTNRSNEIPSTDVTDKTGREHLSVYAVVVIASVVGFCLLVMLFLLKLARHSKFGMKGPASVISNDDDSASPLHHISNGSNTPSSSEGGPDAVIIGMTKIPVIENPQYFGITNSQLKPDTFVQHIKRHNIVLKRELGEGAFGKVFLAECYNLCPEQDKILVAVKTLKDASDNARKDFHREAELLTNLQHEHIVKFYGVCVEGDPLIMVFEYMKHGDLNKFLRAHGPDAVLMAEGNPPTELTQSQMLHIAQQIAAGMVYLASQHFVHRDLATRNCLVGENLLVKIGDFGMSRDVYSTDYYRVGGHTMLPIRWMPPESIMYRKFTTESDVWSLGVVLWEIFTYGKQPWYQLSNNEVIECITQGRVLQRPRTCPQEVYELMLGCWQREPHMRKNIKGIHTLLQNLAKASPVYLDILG
# [5] = biological target: BDNF/NT-3 growth factors receptor (Homo sapiens) (UniProt Q16620); details: at 10 µM
# [6] = biological target: T2, Tyrosine-protein kinase TXK (Homo sapiens) (UniProt P42681); details: at 1 µM
# T2 sequence (whole entry): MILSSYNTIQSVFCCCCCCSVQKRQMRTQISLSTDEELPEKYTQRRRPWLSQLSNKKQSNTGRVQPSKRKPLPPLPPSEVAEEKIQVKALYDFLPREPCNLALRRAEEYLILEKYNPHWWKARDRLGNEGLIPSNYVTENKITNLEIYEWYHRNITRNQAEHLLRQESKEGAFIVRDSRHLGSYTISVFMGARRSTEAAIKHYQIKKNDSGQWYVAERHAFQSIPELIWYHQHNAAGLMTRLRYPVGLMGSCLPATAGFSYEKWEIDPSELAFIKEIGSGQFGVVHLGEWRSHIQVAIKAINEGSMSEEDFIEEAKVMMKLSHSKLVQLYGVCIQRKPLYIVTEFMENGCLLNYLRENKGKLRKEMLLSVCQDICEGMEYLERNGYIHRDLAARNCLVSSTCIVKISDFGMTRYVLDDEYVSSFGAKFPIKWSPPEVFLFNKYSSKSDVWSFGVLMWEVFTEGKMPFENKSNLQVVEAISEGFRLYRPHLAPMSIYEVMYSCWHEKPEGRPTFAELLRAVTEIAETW
# [7] = biological target: T2, Tyrosine-protein kinase TXK (Homo sapiens); details: at 10 µM
# [8] = biological target: T3, Testis-specific serine/threonine-protein kinase 2 (Homo sapiens) (UniProt Q96PF2); details: at 10 µM
# T3 sequence (whole entry): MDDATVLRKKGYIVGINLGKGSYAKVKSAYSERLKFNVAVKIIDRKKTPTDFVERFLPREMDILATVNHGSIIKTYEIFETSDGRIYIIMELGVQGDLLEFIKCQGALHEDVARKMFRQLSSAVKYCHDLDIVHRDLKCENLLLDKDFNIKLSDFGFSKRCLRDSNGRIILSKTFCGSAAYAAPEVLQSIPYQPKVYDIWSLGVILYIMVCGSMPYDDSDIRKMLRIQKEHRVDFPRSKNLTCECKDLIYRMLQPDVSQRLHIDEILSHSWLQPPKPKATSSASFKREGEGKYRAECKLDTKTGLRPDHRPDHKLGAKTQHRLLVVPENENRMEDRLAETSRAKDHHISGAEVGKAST
# [9] = biological target: T1, Tyrosine-protein kinase Tec (Homo sapiens); details: at 1 µM
# [10] = biological target: Angiopoietin-1 receptor (Homo sapiens) (UniProt Q02763); details: at 10 µM
# [11] = biological target: T4, Serine/threonine-protein kinase ULK2 (Homo sapiens) (UniProt Q8IYT8); details: at 10 µM
# T4 sequence (whole entry): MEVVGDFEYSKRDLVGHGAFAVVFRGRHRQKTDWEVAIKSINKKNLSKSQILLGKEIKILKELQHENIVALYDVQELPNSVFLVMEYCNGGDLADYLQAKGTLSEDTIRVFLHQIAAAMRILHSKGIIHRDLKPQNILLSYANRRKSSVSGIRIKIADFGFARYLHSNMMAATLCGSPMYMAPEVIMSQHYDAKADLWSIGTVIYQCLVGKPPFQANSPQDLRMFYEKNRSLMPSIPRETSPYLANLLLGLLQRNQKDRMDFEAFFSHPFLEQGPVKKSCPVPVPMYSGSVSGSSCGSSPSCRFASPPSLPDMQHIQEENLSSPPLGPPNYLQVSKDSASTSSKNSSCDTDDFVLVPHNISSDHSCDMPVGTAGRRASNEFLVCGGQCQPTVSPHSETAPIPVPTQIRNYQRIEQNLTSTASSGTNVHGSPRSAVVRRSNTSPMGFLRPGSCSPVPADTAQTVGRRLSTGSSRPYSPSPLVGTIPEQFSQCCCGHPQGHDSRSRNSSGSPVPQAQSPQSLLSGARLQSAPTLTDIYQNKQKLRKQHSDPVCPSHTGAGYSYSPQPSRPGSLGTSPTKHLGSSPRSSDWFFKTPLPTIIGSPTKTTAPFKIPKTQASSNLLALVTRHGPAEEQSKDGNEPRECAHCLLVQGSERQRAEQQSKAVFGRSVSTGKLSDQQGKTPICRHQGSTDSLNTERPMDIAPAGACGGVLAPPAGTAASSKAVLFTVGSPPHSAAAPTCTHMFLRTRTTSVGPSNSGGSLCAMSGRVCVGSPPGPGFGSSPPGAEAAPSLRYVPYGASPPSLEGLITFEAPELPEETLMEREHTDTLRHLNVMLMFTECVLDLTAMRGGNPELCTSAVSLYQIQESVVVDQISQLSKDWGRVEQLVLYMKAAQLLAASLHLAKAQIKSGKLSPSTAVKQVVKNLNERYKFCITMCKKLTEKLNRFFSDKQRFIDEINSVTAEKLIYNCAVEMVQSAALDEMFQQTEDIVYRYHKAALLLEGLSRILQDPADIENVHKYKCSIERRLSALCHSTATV
# [12] = biological target: T5, Serine/threonine-protein kinase ULK3 (Homo sapiens) (UniProt Q6PHR2); details: at 10 µM
# T5 sequence (whole entry): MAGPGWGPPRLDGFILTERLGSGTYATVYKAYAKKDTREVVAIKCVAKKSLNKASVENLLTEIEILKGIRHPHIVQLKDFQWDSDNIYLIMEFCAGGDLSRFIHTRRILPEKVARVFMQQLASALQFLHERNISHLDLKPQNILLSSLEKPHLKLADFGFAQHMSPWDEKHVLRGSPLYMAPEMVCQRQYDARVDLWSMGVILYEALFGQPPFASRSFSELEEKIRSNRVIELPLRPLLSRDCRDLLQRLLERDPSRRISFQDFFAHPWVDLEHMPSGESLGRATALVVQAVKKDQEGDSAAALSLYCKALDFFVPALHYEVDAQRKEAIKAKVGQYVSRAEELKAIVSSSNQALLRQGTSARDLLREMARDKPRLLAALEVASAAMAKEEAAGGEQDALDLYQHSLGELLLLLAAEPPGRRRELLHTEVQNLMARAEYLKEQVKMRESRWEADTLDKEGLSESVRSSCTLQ
# [13] = biological target: Serine/threonine-protein kinase VRK2 (Homo sapiens) (UniProt Q86Y07); details: at 1 µM
# Chain of Serine/threonine-protein kinase VRK2 (Homo sapiens) (Q86Y07 whole entry): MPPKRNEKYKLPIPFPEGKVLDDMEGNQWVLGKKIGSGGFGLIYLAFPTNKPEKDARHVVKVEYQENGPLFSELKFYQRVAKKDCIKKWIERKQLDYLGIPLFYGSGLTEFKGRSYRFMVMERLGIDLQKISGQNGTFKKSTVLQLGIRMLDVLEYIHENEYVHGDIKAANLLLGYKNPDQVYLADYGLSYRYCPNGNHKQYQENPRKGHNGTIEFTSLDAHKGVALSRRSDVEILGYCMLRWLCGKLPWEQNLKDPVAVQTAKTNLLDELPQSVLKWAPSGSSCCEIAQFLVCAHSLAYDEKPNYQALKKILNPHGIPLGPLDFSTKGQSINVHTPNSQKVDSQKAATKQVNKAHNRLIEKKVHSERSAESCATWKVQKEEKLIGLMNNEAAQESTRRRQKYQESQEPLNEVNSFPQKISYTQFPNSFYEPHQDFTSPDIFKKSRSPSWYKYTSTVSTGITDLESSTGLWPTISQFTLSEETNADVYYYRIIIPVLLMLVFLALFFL
# [14] = biological target: Serine/threonine-protein kinase VRK2 (Homo sapiens) (UniProt Q86Y07); details: at 10 µM
# [15] = biological target: Serine/threonine-protein kinase WNK2 (Homo sapiens) (UniProt Q9Y3S1); details: at 1 µM;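 also: residual WNK2 kinase activity expressed as percent of uninhibited control, assayed in MOPS buffer at pH 7.0 containing EDTA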
# Chain of Serine/threonine-protein kinase WNK2 (Homo sapiens) (Q9Y3S1 whole entry): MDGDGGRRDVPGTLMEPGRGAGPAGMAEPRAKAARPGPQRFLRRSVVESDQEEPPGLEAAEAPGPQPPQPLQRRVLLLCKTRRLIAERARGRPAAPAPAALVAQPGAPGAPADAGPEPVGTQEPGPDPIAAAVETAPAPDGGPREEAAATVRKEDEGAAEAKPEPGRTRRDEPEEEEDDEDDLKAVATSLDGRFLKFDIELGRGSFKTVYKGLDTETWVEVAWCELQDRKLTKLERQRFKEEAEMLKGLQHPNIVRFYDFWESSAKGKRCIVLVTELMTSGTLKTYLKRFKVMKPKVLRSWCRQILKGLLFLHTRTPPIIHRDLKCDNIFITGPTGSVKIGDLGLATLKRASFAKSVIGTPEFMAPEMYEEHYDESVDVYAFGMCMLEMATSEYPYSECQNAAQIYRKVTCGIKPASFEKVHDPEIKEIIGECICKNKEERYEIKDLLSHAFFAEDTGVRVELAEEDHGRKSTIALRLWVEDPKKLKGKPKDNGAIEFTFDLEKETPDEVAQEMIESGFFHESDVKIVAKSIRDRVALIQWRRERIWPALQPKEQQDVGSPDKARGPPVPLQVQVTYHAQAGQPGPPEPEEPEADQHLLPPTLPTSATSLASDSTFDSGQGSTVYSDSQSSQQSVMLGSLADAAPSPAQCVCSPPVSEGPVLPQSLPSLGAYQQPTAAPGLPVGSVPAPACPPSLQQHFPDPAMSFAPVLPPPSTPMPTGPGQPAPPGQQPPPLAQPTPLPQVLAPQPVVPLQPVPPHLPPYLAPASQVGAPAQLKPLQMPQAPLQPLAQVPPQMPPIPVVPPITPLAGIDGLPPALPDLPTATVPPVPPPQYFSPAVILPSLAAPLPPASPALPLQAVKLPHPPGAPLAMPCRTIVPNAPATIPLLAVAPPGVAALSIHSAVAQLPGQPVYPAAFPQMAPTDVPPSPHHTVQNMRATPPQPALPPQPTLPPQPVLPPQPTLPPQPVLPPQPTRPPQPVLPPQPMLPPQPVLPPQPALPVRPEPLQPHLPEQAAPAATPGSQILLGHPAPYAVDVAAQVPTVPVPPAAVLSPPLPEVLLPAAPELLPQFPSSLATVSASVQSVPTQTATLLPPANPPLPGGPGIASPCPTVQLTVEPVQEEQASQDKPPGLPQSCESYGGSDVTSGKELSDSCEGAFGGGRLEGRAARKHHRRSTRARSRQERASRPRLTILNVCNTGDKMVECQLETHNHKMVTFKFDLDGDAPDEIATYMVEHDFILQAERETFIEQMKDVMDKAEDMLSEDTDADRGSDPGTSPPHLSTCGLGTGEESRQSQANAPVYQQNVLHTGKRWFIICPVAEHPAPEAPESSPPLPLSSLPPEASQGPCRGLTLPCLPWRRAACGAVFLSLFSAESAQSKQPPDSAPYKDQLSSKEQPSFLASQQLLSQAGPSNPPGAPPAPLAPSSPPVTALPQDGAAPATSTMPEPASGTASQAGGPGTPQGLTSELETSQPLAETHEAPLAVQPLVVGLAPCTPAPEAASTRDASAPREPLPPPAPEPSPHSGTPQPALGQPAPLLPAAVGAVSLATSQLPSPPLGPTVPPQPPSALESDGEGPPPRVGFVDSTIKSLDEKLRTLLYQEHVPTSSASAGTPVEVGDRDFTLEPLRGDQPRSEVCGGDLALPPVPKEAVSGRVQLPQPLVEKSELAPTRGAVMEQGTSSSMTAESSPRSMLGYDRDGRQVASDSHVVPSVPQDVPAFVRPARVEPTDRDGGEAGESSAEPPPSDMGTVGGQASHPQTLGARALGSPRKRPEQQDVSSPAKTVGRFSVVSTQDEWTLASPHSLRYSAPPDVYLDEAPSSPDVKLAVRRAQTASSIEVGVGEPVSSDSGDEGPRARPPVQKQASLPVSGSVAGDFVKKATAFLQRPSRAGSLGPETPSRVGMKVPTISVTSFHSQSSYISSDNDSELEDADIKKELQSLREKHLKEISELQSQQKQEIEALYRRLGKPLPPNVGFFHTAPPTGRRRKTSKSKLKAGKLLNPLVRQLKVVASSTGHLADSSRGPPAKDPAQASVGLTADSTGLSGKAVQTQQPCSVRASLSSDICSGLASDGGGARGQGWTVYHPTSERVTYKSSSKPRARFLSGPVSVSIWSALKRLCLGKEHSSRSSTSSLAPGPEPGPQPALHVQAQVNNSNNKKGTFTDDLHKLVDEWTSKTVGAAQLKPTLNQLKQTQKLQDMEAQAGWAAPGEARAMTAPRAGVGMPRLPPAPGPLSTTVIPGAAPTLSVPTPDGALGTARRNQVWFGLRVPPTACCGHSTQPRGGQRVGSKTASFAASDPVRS
# [16] = biological target: T6, Testis-specific serine/threonine-protein kinase 1 (Homo sapiens) (UniProt Q9BXA7); details: at 10 µM
# T6 sequence (whole entry): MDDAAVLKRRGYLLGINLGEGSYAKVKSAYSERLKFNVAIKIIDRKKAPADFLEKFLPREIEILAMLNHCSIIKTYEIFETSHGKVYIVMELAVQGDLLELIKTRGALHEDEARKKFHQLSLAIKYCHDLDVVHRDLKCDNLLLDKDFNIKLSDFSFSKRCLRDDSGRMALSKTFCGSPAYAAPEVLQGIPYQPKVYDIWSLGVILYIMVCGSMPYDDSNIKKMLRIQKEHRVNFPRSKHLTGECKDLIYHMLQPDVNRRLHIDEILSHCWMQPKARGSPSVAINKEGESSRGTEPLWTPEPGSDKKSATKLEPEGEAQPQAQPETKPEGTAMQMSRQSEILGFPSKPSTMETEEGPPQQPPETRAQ
# [17] = biological target: Angiopoietin-1 receptor (Homo sapiens) (UniProt Q02763); details: at 1 µM
# [18] = biological target: T4, Serine/threonine-protein kinase ULK2 (Homo sapiens); details: at 1 µM
# [19] = biological target: T5, Serine/threonine-protein kinase ULK3 (Homo sapiens); details: at 1 µM
# [20] = biological target: T6, Testis-specific serine/threonine-protein kinase 1 (Homo sapiens); details: at 1 µM
structure (smiles),measurement,setting,value
Nc1nccc(-c2c(-c3ccc(F)cc3)ncn2C2CCNCC2)n1,residual activity,[1],77%
same,residual activity,[2],100%
same,residual activity,[3],74%
same,residual activity,[4],118%
same,residual activity,[5],61%
same,residual activity,[6],83%
same,residual activity,[7],64%
O=C(c1ccccc1)c1ccc(N2CCOCC2)cc1O,residual activity,[8],99%
same,residual activity,[9],96%
same,residual activity,[1],77%
same,residual activity,[10],80%
same,residual activity,[2],76%
same,residual activity,[3],71%
same,residual activity,[4],131%
same,residual activity,[5],113%
same,residual activity,[6],82%
same,residual activity,[7],70%
same,residual activity,[11],94%
same,residual activity,[12],92%
same,residual activity,[13],98% (inactive)
same,residual activity,[14],94%
same,residual activity,[15],115% (inactive)
CCN1/C(=C/C(C)=O)Sc2ccc(OC)cc21,residual activity,[8],75%
same,residual activity,[6],81%
same,residual activity,[7],77%
same,residual activity,[15],76% (inactive)
O=C1NC(=O)C(c2c[nH]c3ccccc23)=C1c1c[nH]c2ccccc12,residual activity,[2],58%
same,residual activity,[3],8%
same,residual activity,[4],29%
same,residual activity,[5],24%
same,residual activity,[14],75%
COc1cc2ncnc(Nc3cccc(Cl)c3)c2cc1OC,residual activity,[16],80%
same,residual activity,[1],43%
same,residual activity,[17],111%
same,residual activity,[10],83%
same,residual activity,[2],88%
same,residual activity,[3],55%
same,residual activity,[4],50%
same,residual activity,[5],61%
same,residual activity,[6],87%
same,residual activity,[7],49%
same,residual activity,[18],104%
same,residual activity,[11],100%
same,residual activity,[19],102%
same,residual activity,[12],79%
same,residual activity,[13],102% (inactive)
same,residual activity,[14],74%
COc1ccc(CNC(=O)Nc2ncc([N+](=O)[O-])s2)cc1,residual activity,[9],102%
same,residual activity,[5],110%
same,residual activity,[6],67%
same,residual activity,[7],74%
Oc1cccc(-c2nc(N3CCOCC3)c3oc4ncccc4c3n2)c1,residual activity,[8],74%
same,residual activity,[17],80%
same,residual activity,[10],59%
same,residual activity,[2],93%
same,residual activity,[3],118%
same,residual activity,[6],93%
same,residual activity,[7],92%
same,residual activity,[11],81%
same,residual activity,[12],92%
same,residual activity,[14],89%
O=C1NC(=O)C(c2cn(CCCn3ccnc3)c3ccccc23)=C1Nc1ccccc1,residual activity,[17],55%
same,residual activity,[10],32%
same,residual activity,[2],1%
same,residual activity,[3],9%
same,residual activity,[4],44%
same,residual activity,[5],18%
COc1ccc2c(c1)c(C1=C(c3c[nH]c4ccccc34)C(=O)NC1=O)cn2CCCN(C)C,residual activity,[1],63%
same,residual activity,[17],99%
same,residual activity,[10],36%
same,residual activity,[2],72%
same,residual activity,[3],35%
same,residual activity,[4],77%
same,residual activity,[5],43%
same,residual activity,[7],73%
same,residual activity,[18],101%
same,residual activity,[11],82%
same,residual activity,[19],100%
same,residual activity,[12],59%
same,residual activity,[13],102% (inactive)
same,residual activity,[14],69%
same,residual activity,[15],107% (inactive)
O=c1cc(N2CCOCC2)oc2c(-c3ccccc3)cccc12,residual activity,[8],68%
same,residual activity,[17],71%
same,residual activity,[10],64%
same,residual activity,[2],79%
same,residual activity,[3],71%
same,residual activity,[7],69%
COc1ccc(-c2cnc3c(-c4ccsc4)cnn3c2)cc1,residual activity,[20],98%
same,residual activity,[16],96%
same,residual activity,[2],76%
same,residual activity,[3],88%
same,residual activity,[4],66%
same,residual activity,[5],73%
same,residual activity,[6],70%
same,residual activity,[7],83%
same,residual activity,[18],99%
same,residual activity,[11],96%
same,residual activity,[19],96%
same,residual activity,[12],90%
